Screening data (PubChem BioAssay)
Pf growth 96h – P. falciparum growth inhibition at 96 hour, primary screen for plastid delayed-death inhibitors; P. falciparum luciferase reporter growth, 96 h; Potency, µM (titrated, usually from 28.7 µM), hits mostly inhibitors; 6.9% of 320,000 active; AID 504834
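Two-generation exposure (96 h) targets delayed-death phenotype. Reporter parasites carrying integrated firefly luciferase, in red cells at 2% hematocrit and 0.05% parasitemia final, kept at 37 C, 5% CO2; luminescence loss indicates inhibition.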
CHX counter – counter-screen hit for Shiga toxin inhibitors, cycloheximide; 12% of 300,000 active; AID 2314; max response, %; cell reporter, cycloheximide protein synthesis inhibition counterscreen; in the data active = max response mostly above about 13%, no sharp cut-off; inactive = mostly below about 14%; note: read at 38.3 µM for the half of the compounds with a filed dose
Shiga toxin inh – blocks Shiga toxin action in Vero cells; Vero cells, Shiga toxin protein synthesis inhibition reporter; 9.2% of 290,000 active; inhibition, % at 38.7 µM; in the data active = inhibition mostly above about 28%, no sharp cut-off; inactive = mostly below about 43%
Pf growth 48h – inhibits P. falciparum growth in the first generation, 48 h | P. falciparum luciferase growth in erythrocytes, 48 h | Potency, µM (titrated, usually from 28.7 µM), most hits filed as inhibitors | 5.9% of 310,000 active | AID 504832
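Here the parasites carry a stable luciferase gene and grow inside erythrocytes in Albumax-based RPMI medium with compound for one erythrocytic cycle. Activity is scored as loss of luminescent signal.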
HCMV inh – blocks human cytomegalovirus replication | HFF cells, HCMV-luciferase reporter, 72 h; hits give low values | activity change, negative = inhibition, % at 57.5 µM | 4.5% of 410,000 active | AID 1259415; in the data active = activity change below about -60%; inconclusive = no clear call, values can overlap the other calls; inactive = above about -39%
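Screen run at 2 compound doses on HFFs infected with reporter HCMV, MOI 1 PFU/cell. Luciferase activity from cell lysates at 72 h post infection gave inhibition relative to buffer-only and Salinomycin wells.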
Large screens that a line does not name were inactive. An excerpt weighted towards active compounds, which were near 20% of everything screened. Unless noted, calls come from the whole dose curve; as a rule, active = well fitted inhibition curve with a large enough effect; inconclusive = small, poorly fitted or top-dose-only effect, or another doubt; inactive = no such curve, though single readings can be large or run the other way.

O=C(CN1CCN(C(=O)c2ccco2)CC1)Nc1ccccc1-c1ccccc1	Pf growth 48h inconclusive
O=C1Cc2c([nH]c3ccc(Br)cc23)-c2ccccc2N1	HCMV inh -75.2 (no result: Pf growth 96h, CHX counter, Shiga toxin inh, Pf growth 48h)
CC(C)CC1Nc2ncnc(N3CCN(c4ccccn4)CC3)c2N(Cc2ccc(Br)cc2)C1=O (centres undefined)	Pf growth 96h 8.3µM, Pf growth 48h 7.4µM (no result: CHX counter, Shiga toxin inh)
Cc1ccc(N(CC(=O)N2CCCC2)S(C)(=O)=O)c(C)c1	none
Cc1ccccc1Nc1nc(N)nc(-c2oc3ccccc3c2C)n1	CHX counter 64, Shiga toxin inh 122
O=C(Nc1cccc(Cl)c1)C1CCCN(c2ncnc3c2nc2n3CCCCC2)C1 (centres undefined)	none (no result: Pf growth 96h, CHX counter, Shiga toxin inh, Pf growth 48h)
Cn1c(=O)c2c(ncn2Cc2cccc(Cl)c2)n(C)c1=O	Pf growth 96h 0.93µM, Pf growth 48h inconclusive, HCMV inh -75
CCCC1NC(=O)c2cccnc2-n2c1nc1cc(C)cc(C)c1c2=O (centres undefined)	none (no result: Pf growth 96h, CHX counter, Shiga toxin inh, Pf growth 48h)
O=C(Nc1ccc(C2=NCCN2)cc1)c1ccc(C(=O)Nc2ccc(C3=NCCN3)cc2)c(Cl)c1	Pf growth 96h inconclusive, Pf growth 48h 0.52µM
Cc1cc2nc(-c3ccc[nH]c3=O)n(Cc3cccc(F)c3)c2cc1C	none
CN(C(=O)c1ccncc1)c1nnc(-c2ccccn2)s1	CHX counter 35
O=C1S/C(=C\c2ccc(N3CCOCC3)o2)C(=O)N1Cc1c(F)cccc1Cl	Pf growth 96h 11.7µM, Pf growth 48h inconclusive
Cc1ccc(NC(=O)Cn2nnc3sc4c(c3c2=O)CCCC4)c(C)c1	none (no result: Pf growth 96h, CHX counter, Shiga toxin inh, Pf growth 48h)
O=C(O)/C=C/c1cccc(NC(=O)c2ccccc2)c1	none
Cc1ccc(-c2ccc(OCC(=O)N3CCOCC3)cc2)cc1	CHX counter 42, Shiga toxin inh 62 (no result: Pf growth 96h)
Cc1ccc(C(=O)N2CCN(c3ncnc4c3cnn4-c3ccccc3)CC2)cc1	HCMV inh -77 (no result: Pf growth 96h, CHX counter, Shiga toxin inh, Pf growth 48h)
COc1cc(CN2CCN(C(=O)CC(C)C)CC2)c([N+](=O)[O-])cc1OC	none
O=c1cc[nH]c(=S)[nH]1	none (no result: CHX counter, Shiga toxin inh, HCMV inh)
CC(OC(=O)Cn1[nH]c(=O)c2ccccc2c1=O)C(=O)NC1(C#N)CCCCC1 (centres undefined)	Pf growth 96h inconclusive, Pf growth 48h 10µM (no result: CHX counter, Shiga toxin inh)
Cc1cc(C)cc(NS(=O)(=O)c2ccc3c(c2)CCCN3C(=O)C2CCC2)c1	none (no result: Pf growth 96h, CHX counter, Shiga toxin inh, Pf growth 48h)
Clc1ccc(CN2C3=NCCCN3c3ccccc32)cc1	Pf growth 96h inconclusive, Pf growth 48h inconclusive
O=C(COC(=O)C1=COCCO1)NCc1ccc(F)cc1	Pf growth 48h inconclusive
COc1ccc(NC(=O)c2cc(Br)c(Br)s2)cn1	CHX counter 24, Shiga toxin inh 91
Cc1c(C#N)c(NC(=O)CCl)n(Cc2cccs2)c1C	Pf growth 96h 3.29µM, Pf growth 48h 10.4µM, HCMV inh -92.6
CC1Cc2ccccc2N1S(=O)(=O)c1cccc(C(=O)NCc2ccncc2)c1 (centres undefined)	Pf growth 48h inconclusive, HCMV inh -88.5 (no result: CHX counter, Shiga toxin inh)
CCOc1ccccc1CNC(c1ccccc1)c1ccccc1	Pf growth 96h inconclusive (no result: Shiga toxin inh)
Cc1cnc(NC(=O)Cc2ccc(C)c(C)c2)s1	CHX counter 20.1, Shiga toxin inh 47.3
Cc1cc(=O)[nH]c(N/N=C/c2c(C)nn(-c3ccccc3)c2Cl)n1	Pf growth 96h 8.3µM, Pf growth 48h 4.7µM
CCOc1cc(CNn2cnnc2)cc(Br)c1OCC(=O)NC(C)(C)C	Pf growth 96h inconclusive
Cc1ccc(C)c(N2CCN(c3ccc4cc(S(=O)(=O)N5CCCCC5)ccc4n3)CC2)c1	Pf growth 96h 9.3µM
CN1CCN(C(=O)C(=O)Nc2c3c(nn2-c2ccc(F)cc2)CSC3)CC1	none (no result: Pf growth 96h, CHX counter, Shiga toxin inh, Pf growth 48h)
Cc1ccc(F)cc1NC(=O)N1CCN(c2ccnc3cc(Cl)ccc23)CC1	Pf growth 96h 6.6µM, Pf growth 48h inconclusive, HCMV inh -69
COc1cc(NC(=O)Cc2ccccc2)ccc1NC(=O)c1ccccc1	Pf growth 96h 10µM
CC(C)(C)NC(=O)CN(C(=O)C1CSC(=O)C1)c1ccc2c(c1)OCCO2 (centres undefined)	CHX counter 36, Shiga toxin inh 34
C/C(CC1CC(COCCC(C)C)OC1=O)=N\NC(N)=S (centres undefined)	Pf growth 96h inconclusive
C=CCNC(=O)CN1C(=O)NC(C)(c2ccc(OC)cc2)C1=O (centres undefined)	HCMV inh -99
CCOC(=O)C1(Cc2cccc(OC)c2)CCCN(Cc2cc(OC)c(O)c(OC)c2)C1 (centres undefined)	Pf growth 96h inconclusive
Cc1c(C(=O)N2CCN(C)CC2)oc2ccc(Br)cc12	Pf growth 96h inconclusive, CHX counter 33, Shiga toxin inh 46
O=C(CN(c1ccccc1)S(=O)(=O)c1ccc(F)cc1)NC1CCS(=O)(=O)C1 (centres undefined)	none
O=c1[nH]c(NC2CCCCC2)nnc1Cc1ccccc1	Pf growth 96h inconclusive, Pf growth 48h inconclusive
CCCCC1NC(=S)N(C2CCCCC2)C1=O (centres undefined)	none
Cc1ccccc1C(=O)N1CCC(C(=O)Nc2sccc2C(N)=O)CC1	Pf growth 96h inconclusive, Pf growth 48h inconclusive (no result: CHX counter, Shiga toxin inh)
Cc1ccc(N/C(=N/S(=O)(=O)c2cccs2)c2ccccc2)c(C)c1	Pf growth 48h inconclusive
COc1cc(NC(=O)c2cc3ccccc3cc2OC)ccc1NC(=O)c1cccs1	none (no result: HCMV inh)
COc1ccc(C2=C3C(=O)OCC3Cc3ncn(Cc4ccccc4)c32)cc1 (centres undefined)	Pf growth 96h inconclusive, HCMV inh -76 (no result: CHX counter, Shiga toxin inh)
COc1cc(O)oc1C=Nc1ccc(Cl)cc1Cl	CHX counter 28, Shiga toxin inh 35, Pf growth 48h inconclusive
N#C/C(=C(/O)COC(=O)CCCNC(=O)c1ccc(Cl)cc1)c1nc2ccccc2[nH]1	HCMV inh -93
CCCOC(=O)c1ccc(Oc2cn[nH]c2-c2ccc(OCC)cc2O)cc1	Pf growth 48h 4.7µM (no result: Pf growth 96h)
COc1cc(C(=O)NCc2nnc(SCC(=O)N3CCOCC3)o2)cc(OC)c1OC	none
CC(C)C(=O)Nc1nc(-c2ccc([N+](=O)[O-])cc2)cs1	HCMV inh inconclusive
Cc1ccc(Nc2cc(C(=O)NCCCN3CCOCC3)c3ccccc3n2)cc1C	CHX counter 38, Shiga toxin inh 40
Cc1cc2cc(C(=O)N3CCc4c([nH]c5ccccc45)C3c3ccccn3)ccc2o1 (centres undefined)	Pf growth 96h 9.28µM, Pf growth 48h 10.4µM
CCC(=O)Nc1ccc(NC(=O)c2ccccc2)nc1	CHX counter 24.9, Shiga toxin inh 70.4
COc1ccc(-c2nnc(SCc3ccccn3)n2C)cc1	Pf growth 96h inconclusive, CHX counter 26.4, Shiga toxin inh 45.3
NC(=O)c1ccc(S(=O)(=O)N2CCSCC2)cc1	Pf growth 96h 10.4µM
